Reference: paper PMC12136788
Whole data set: some 5,800 sequences, median “enrichment r” near 0.68, cut for the highest 2% near 11. For the sample, the highest values were picked, then their nearest neighbours and some sequences at random.

B1: chr10:113908677:113908778:+|3pUTR|ENSG00000196865|unk|FALSE|bound_elsewhere (ssRNA)
RNA: GGGAGUUCUACAGUCCGACGAUCAGCUAUGCUCCUUACUUACUUCUUUUAUUAUAAACAAAUUCCUUUGCUUUGGCUGAUACUAGCUGAGUCAUUGAUCAUCAUUGGUACCAUGAUAUUGUAAUCUAUGCUGCUAUUUGGCACCAACAGAGGAUUGAGCAUCA
B2: chr5:113014749:113014850:+|3pUTR|ENSG00000172795|msi1|total|mutant (ssRNA)
RNA: GGGAGUUCUACAGUCCGACGAUCUAAAAAUCCUUUUUUACAGUGGUAUCCACAAAAUACUUCUCUGCUUAUAAAUGUUAUUGCCGAAAUCUUUAUUCUGUGCCGGCCGCCUAUUUAAUUGGGUUCCACUGAACCUCAUGGGACCAACAGAGGAUUGAGCAUCA
B3: chrX:51682015:51682831:-|CDS|ENSG00000283093|control|control|control (ssRNA)
RNA: GGGAGUUCUACAGUCCGACGAUCCAGUGCCCCCGGGUCCAAGUCGGGGUCGGGAGCCACGCGGCGGCCAAGAGGUGGCUGGGUAGGUGGCGACGGAAGCGCCGCUGGCGGCGGGUCCGGAAGGCGGGCCCCAGAGACCUGCUGCAACAGAGGAUUGAGCAUCA
B4: ENSG00000156687:stop:overlap|stop_codon|ENSG00000156687|stop_codon|NA|stop_codon (ssRNA)
RNA: GGGAGUUCUACAGUCCGACGAUCACAUUUCAGAAUCCCAGCUUGAUGAAGCCGACUUCAACUACAGCAGGCAAAAUGGACUCUAGUCCACUUCCUCCCAUGAGACAGAGUGAUGGCCAGCUUGGGGACAUUUGCUUUAAAUGGCAACAGAGGAUUGAGCAUCA
B5: chr3:120327094:120327202:-|3pUTR|ENSG00000163428|unk|FALSE|unique (ssRNA)
RNA: GGGAGUUCUACAGUCCGACGAUCGAAGAGAAGUCACCAAACACCUAGGGACAGUCCUAGGCCUAGAAAGCCCUUUAAAGUAAUAGUGAAUUGUUUUAAAAUUAAGUUAUUGAGUGGCCUACUGACUACCAUCCAAAAACCUUUCAACAGAGGAUUGAGCAUCA
B6: chr6:89631235:89631336:+|3pUTR|ENSG00000135299|msi1|FALSE|unique (ssRNA)
RNA: GGGAGUUCUACAGUCCGACGAUCUGAAGUUUGAAAGCUCAGAUUAAGCAAGCCAUGCCAAGAAACUGGACGAUGUGUAAGCCUAGACUCUAAAAUUCAAGAUGUGUGAAAUAAUAUAAGUCAAAAGCAAGAAAAACGUAAUCCCAACAGAGGAUUGAGCAUCA
B7: chr6:96891104:96891324:-|CDS|ENSG00000123545|unk|FALSE|unique (ssRNA)
RNA: GGGAGUUCUACAGUCCGACGAUCUAAUCAUAAGCUUUUCCCAGAAACCUGGACUGCUGAGAAAAUAAUGCAGGAAUACCAGUUAGAACAGAAAGAUGUGAAUUCUCUUCUUAAAUAUUUUGUUACUUUUGAAGUCGAAAUCUUCAACAGAGGAUUGAGCAUCA
B8: chr6:39540002:39540221:-|CDS|ENSG00000164627|control|control|control (ssRNA)
RNA: GGGAGUUCUACAGUCCGACGAUCCCACUUGGCUGGCAUGGAUAGACGUGAAUUCAGACAGUCCCAGAGCCCACCCUUCCGCCUAGGAAACCCAGAAGAAGGUCAAAGAAUGCGACUAUCCUCAGCUCCCUCACAGGCCCAGGACAACAGAGGAUUGAGCAUCA
B9: chr12:100626600:100626701:+|3pUTR|ENSG00000139354|unk|FALSE|unique (ssRNA)
RNA: GGGAGUUCUACAGUCCGACGAUCAAUUUUAUCAUCAAGUAUUCCCUUAUAAAACCAAGUAACACUUCUUUAUCAGUAACUUUUAGAACUUAAAAGAAAGCAAAAAGUAAAUGGAAUUGUAGGCAAUUUAUGAAUCCUAGUAGACAACAGAGGAUUGAGCAUCA
B10: chr7:127374855:127374969:-|CDS|ENSG00000048405|unk|FALSE|unique (ssRNA)
RNA: GGGAGUUCUACAGUCCGACGAUCCCUAGAAGCCAUAUAUCCAAGUGUGGACAAACGAGAAUAUAUUAUUAAGCUAGAACCCAUAGAAACUAAUCAAAAUGCAGUAUUUCAAUAUAUUUCGAGGACUGAUAAUCCUAUUGAAGUCAACAGAGGAUUGAGCAUCA
B11: chr5:111496093:111496242:-|3pUTR|ENSG00000164211|unk|FALSE|unique (ssRNA)
RNA: GGGAGUUCUACAGUCCGACGAUCUUUACAUGUAUAGUUAAAUAUUAAAAUUCAUCUCUUGCAGUUCAAUAAAAGCUAUAGUAUAGAUUUUAUUUUUAAGAAGUUUAUAUAAUUCUUUUGUGAACCAAUAUGUAAAACUAGAAUCAACAGAGGAUUGAGCAUCA
B12: chr4:54297753:54297953:+|3pUTR|ENSG00000134853|msi1|FALSE|unique (ssRNA)
RNA: GGGAGUUCUACAGUCCGACGAUCUUUUUAUGAUGACAAUCAAAGCCGGCCUGAGAAACACUAUUUGUGACUUUUUAAACGAUUAGUGAUGUCCUUAAAAUGUGGUCUGCCAAUCUGUACAAAAUGGUCCUAUUUUUGUGAAGACAACAGAGGAUUGAGCAUCA
B13: chr5:141515350:141515460:-|3pUTR|ENSG00000131504|msi1_unk|FALSE|overlapping (ssRNA)
RNA: GGGAGUUCUACAGUCCGACGAUCCUCAGCUUUCCAUCCCCAGCUAGGAAGAAAGAAUGGCACUCUUGGGCUUGGCCCAGAAUUAGAGUUAUUAGAGCAAGAGAGAGCUUAGGAAGCAUGAGGGCAACUAUAGUGAGGCCUUAUCAACAGAGGAUUGAGCAUCA
B14: chr10:87746157:87746259:+|3pUTR|ENSG00000198682|unk|FALSE|unique (ssRNA)
RNA: GGGAGUUCUACAGUCCGACGAUCAACUGAAGACCAAAUCUUAGCAGGUAAAAGCAAUAUUCUUAUACAUUUCAUAAUAAAAUUAGCUCUAUGUAUUUUCUACUGCACCUGAGCAGGCAGGUCCCAGAUUUCUUAAGGCUUUGUCAACAGAGGAUUGAGCAUCA
B15: chr17:21001410:21001511:-|3pUTR|ENSG00000124422|msi1_unk|FALSE|overlapping (ssRNA)
RNA: GGGAGUUCUACAGUCCGACGAUCUAGUACAACUUUUAGACACAGAAAUCUGAAUGACAUAUAUUGUUCUGUGUCAAGAAACUUAGAUUUUUUUUUUAACUAUUUAAAAACGUGAAACCUAUUCUUAGCUCACAGGCCAUGGAGCAACAGAGGAUUGAGCAUCA
B16: chr10:87814449:87814585:-|CDS|ENSG00000138138|unk|FALSE|bound_elsewhere (ssRNA)
RNA: GGGAGUUCUACAGUCCGACGAUCUUUAAUUUUCCGUUUGACAAUAUUUGGUGCAGUGACAUACUUUACUAUCAAAUGGAUGGUAGAUGCAAUUGAUCCAACCAGAAAGCAAAAAGUAGAAGCUCAGAAACAGGUAUGAUUGAACAACAGAGGAUUGAGCAUCA
B17: ENSG00000104805:stop:overlap|stop_codon|ENSG00000104805|stop_codon|NA|stop_codon (ssRNA)
RNA: GGGAGUUCUACAGUCCGACGAUCAGUUGAAGGAGGUGUGGGAGGAGCUGGAUGGACUGGACCCCAACAGCAUCCCAAAGUGCUAGGAUUACAGGCGUGAGUCACUGCGCCCGGCCUCGAAAGCCCUUUCUCUAUGGUGGAUCACAACAGAGGAUUGAGCAUCA
B18: chr2:45599705:45599806:-|CDS|ENSG00000068784|msi1|total|mutant (ssRNA)
RNA: GGGAGUUCUACAGUCCGACGAUCCUCAUAUGUUCUCUUUGUGGUUUGACCGAACCGCUCUGUGGCUAUUGCUGAUACUGCUUCCGAAGACAGAAAAAAUAAAUUGGAUACUGUACAGACUCUGAAAACAGCCAAGACAAAACACAACAGAGGAUUGAGCAUCA
B19: chr1:93365539:93365640:+|3pUTR|ENSG00000117505|unk|FALSE|unique (ssRNA)
RNA: GGGAGUUCUACAGUCCGACGAUCAGGAGGCAAAAUUGCACCCUGUUGAAAACCACCACCUUAGAUCAUCUAGGUUUUACUUUUAGGAUAAGACACUUGAGGGAAAGGCUGUGAAACUGAACCUCUGUUAGAAGCAACACACAGCAACAGAGGAUUGAGCAUCA
B20: chr2:171983412:171983537:+|3pUTR|ENSG00000128708|unk|total|mutant (ssRNA)
RNA: GGGAGUUCUACAGUCCGACGAUCUGAUGACUUUAAUUUUAAAAUCUUGUGACAUUUUGCUUAUACUAAAAGUUAUCUAUCUUCCGUUGAAUAUUUUCUUUUGGAGAGAUUGUAUAUUUUAAAAUACUGUUCCGAGUUUAUGAGCAACAGAGGAUUGAGCAUCA
B21: chr19:41330322:41331077:-|three_prime_utr|ENSG00000105329|control|control|control (ssRNA)
RNA: GGGAGUUCUACAGUCCGACGAUCGUCUGCACUAUUCCUUUGCCCGGCAUCAAGGCACAGGGGACCAGUGGGGAACACUACUGUAGUUAGAUCUAUUUAUUGAGCACCUUGGGCACUGUUGAAGUGCCUUACAUUAAUGAACUCCAACAGAGGAUUGAGCAUCA
B22: chr12:88196262:88196297:+|3pUTR|ENSG00000139324|msi1_unk|FALSE|overlapping (ssRNA)
RNA: GGGAGUUCUACAGUCCGACGAUCUGUAUACUUGUUUUUAACUUUAAAUGUAAUUUUUAAUCAGGUAAAGUUUGACACAUGUAUAGCUACAUACACACAUUUUUAAUGGUGCUCAUAUAUACUGUAUUUUUUGUUGUUUAGUUUCAACAGAGGAUUGAGCAUCA

biological target: T1, UNK ZnF1-6 (called full-length) (human, UniProt Q9C0B0 30-357); experiment: nsRBNS (natural sequence RNA bind-n-seq); RBNS binding buffer (assumed for nsRBNS): 25 mM Tris pH 7.5, 150 mM KCl, 3 mM MgCl2, 0.01% Triton X-100, 500 ug/ml BSA, 20 U/ml SUPERase-In, 4 C; UNK is unkempt and MSI1 is Musashi-1; names of the RNAs are library labels; protein concentration not given here; high values mean tight binding
T1 sequence: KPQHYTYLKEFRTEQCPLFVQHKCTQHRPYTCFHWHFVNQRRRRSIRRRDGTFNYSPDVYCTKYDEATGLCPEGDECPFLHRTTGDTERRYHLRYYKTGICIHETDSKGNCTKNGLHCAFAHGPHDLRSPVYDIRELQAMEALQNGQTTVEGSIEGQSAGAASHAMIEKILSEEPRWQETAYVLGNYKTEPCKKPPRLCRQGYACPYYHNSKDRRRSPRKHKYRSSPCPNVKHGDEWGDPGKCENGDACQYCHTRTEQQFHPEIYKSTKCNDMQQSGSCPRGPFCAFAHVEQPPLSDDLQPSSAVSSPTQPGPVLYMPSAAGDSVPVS

Binder	binding signal [enrichment R]
B1	3.85
B2	0.567
B3	6.11
B4	0.56
B5	3.46
B6	0.227
B7	0.645
B8	0.794
B9	4.55
B10	18.1
B11	2.13
B12	0.454
B13	13.3
B14	18.7
B15	24.9
B16	0.395
B17	0.682
B18	0.362
B19	5.47
B20	0.599
B21	2.74
B22	3.56
